Bioassay records from PubChem.
PLCg1 inh – blocks human PLC-gamma1 enzyme activity; P19174; purified PLC-gamma1, fluorogenic substrate, fluorescence; inhibition, % at 12.2 µM; hit rate 0.84% among 370,000; AID 720700; in the data active means inhibition above about 9.5%
PLC-beta3 inh – blocks human PLC-beta3 enzyme activity; Q01970; Purified PLC-beta3, fluorogenic substrate, fluorescence; inhibition, % at 12.2 µM; hit rate 0.18% among 370,000; AID 720704; in the data active means inhibition above about 11%
Target sequence (Q01970 whole entry, looked up): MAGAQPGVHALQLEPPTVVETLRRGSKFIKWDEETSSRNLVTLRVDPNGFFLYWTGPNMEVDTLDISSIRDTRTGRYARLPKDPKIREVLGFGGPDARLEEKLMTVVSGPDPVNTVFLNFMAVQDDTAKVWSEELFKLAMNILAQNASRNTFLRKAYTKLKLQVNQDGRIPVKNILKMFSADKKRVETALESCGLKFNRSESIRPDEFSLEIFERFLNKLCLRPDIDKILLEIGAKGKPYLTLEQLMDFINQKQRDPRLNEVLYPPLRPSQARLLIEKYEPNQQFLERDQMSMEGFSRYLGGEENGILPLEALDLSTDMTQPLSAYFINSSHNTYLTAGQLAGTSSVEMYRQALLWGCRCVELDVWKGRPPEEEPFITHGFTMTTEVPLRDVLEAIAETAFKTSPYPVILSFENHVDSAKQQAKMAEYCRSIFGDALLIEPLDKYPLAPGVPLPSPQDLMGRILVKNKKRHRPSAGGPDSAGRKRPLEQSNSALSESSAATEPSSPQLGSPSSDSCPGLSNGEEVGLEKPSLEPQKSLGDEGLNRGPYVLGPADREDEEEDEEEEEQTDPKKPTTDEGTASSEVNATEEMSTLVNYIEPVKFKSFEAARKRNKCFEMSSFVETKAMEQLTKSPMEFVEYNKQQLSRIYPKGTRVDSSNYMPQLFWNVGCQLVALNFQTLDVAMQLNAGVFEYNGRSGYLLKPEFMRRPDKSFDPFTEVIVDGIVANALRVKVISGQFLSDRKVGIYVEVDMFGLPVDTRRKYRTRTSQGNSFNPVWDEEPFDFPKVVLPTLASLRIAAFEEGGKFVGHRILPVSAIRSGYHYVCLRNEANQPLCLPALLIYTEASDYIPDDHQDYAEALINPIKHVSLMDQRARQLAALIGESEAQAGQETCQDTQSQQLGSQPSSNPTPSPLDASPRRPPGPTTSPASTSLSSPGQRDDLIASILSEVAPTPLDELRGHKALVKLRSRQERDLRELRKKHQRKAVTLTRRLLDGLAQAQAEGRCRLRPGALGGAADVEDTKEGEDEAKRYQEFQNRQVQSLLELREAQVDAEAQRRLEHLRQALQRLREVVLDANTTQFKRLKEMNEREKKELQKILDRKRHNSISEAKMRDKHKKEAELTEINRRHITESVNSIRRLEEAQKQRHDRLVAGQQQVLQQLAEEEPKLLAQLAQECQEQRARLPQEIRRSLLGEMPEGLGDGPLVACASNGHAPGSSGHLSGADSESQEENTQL
ADAM17 inh – inhibits human ADAM17. AID 720648. recombinant ADAM17, EDANS/DABCYL FRET peptide cleavage. hit rate 0.83% among 370,000. P78536. inhibition, % at 6.95 µM;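 active means inhibition above the mean of compounds lying between control limits plus 3 SD, set per campaign, cut at about 8.5% in these data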
proKLK7 act – activators of human kallikrein-7 zymogen; hit rate 0.9% among 370,000; activation, % at 7 µM; P49862; purified proKLK7, EDANS-DABCYL substrate fluorescence; 100% is mature enzyme control, 0% vehicle;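 active means activation above the mean of all tested compounds plus 3 SD, computed per campaign excluding outliers beyond control limits, cut at about 13% in these data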
ADAM10 inh – ADAM10 inhibition, QFRET primary screen; O14672; recombinant ADAM10, EDANS/DABCYL FRET peptide cleavage, 3 h; inhibition, % at 7 µM; hit rate 0.62% among 370,000;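 active means inhibition above a per-campaign cutoff equal to the mean of compounds falling between control-based bounds plus 3 SD, cut at about 20% in these data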
KLK7 act conf – confirmation of human kallikrein-7 zymogen activators. shares compounds with proKLK7 act. purified proKLK7, EDANS-DABCYL substrate fluorescence; scaled: vehicle 0, mature enzyme 100. hit rate 68% among 3,200. activation, % at 7 µM;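 active means activation, as change over the incubation, above the mean of all tested compounds plus 3 SD, cut at about 13% in these data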
EDANS interfere – fluorescence interference counter-screen for KLK7 activators. AID 686952. activation, % at 7 µM. hit rate 80% among 3,200. EDANS-DABCYL substrate fluorescence interference, no enzyme, 4 h; solvent 0%, active enzyme control 100%. shares compounds with proKLK7 act;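 active means activation above the all-compound mean plus 3 SD, ignoring values outside control-based bounds, cut at about 4.8% in these data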;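 further: value is the 4 h activation minus the activation read at time zero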
K7 EDANS ctr – EDANS fluorescence interference in dose response, no enzyme | shares compounds with proKLK7 act | EDANS-DABCYL peptide fluorescence interference | EC50, µM | hit rate 20% among 250;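 active means compounds that raise the fluorescence signal in this interference counterscreen, with EC50 at or below 10 µM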;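 further: intact quenched peptide substrate alone read at 355 nm excitation and 520 nm emission; signal is fluorescence gain from T0 to T4 after four hours at room temperature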
Large screens that a line does not name were inactive (follow-up assays come after a bar, where shown). Most compounds without a hit are left out; they make up all but 2.9% or so of the library.

COc1ccc(Cn2cc(CN3CCc4onc(-c5ccc(Br)cc5)c4C3=O)nn2)cc1	none
CS(=O)(=O)N1CCN(C(=O)c2ccncc2)CC1	none
Cc1ccc(-c2nnn(CC(=O)Nc3ccc(S(=O)(=O)N4CCC(C)CC4)cc3)n2)cc1	none
CN(C)CCNc1oc(-c2cccc(Cl)c2)nc1C#N	proKLK7 act 59 | KLK7 act conf 31 | EDANS interfere 34
COc1ccccc1N=C1SC(C(=O)Nc2cccc(Cl)c2Cl)C(N)=C1C(N)=O (stereo not drawn)	none
O=C(COC(=O)c1ccc2[nH]c3c(c2c1)CCCC3)Nc1ccccc1Cl	none
CC(C)C[C@@H]1COc2cccc(N3CCCC3)c2S(=O)(=O)N1C	none
O=C(Nc1ccc2[nH]c(=O)[nH]c2c1)c1c(F)c(F)c(F)c(F)c1F	proKLK7 act 19 | KLK7 act conf 29 | EDANS interfere 22 | K7 EDANS ctr inactive
COC(=O)c1cccc(Cn2ccc3ccc(-c4ccc5ccn(C(=O)C6CCC6)c5c4)cc32)c1	none
Cc1ccc(-c2cn3cccnc3n2)cc1	proKLK7 act 84.7 | KLK7 act conf 63.9 | EDANS interfere 69.1
O=C(NCCc1ccccc1F)c1ccc(Sc2ccccc2Cl)c([N+](=O)[O-])c1	none
CCOC(=O)c1cc2c(=O)n3ccccc3nc2n(CC2CCCO2)c1=NC(=O)/C=C/c1ccccc1 (stereo not drawn)	proKLK7 act 92.2 | KLK7 act conf 16.1 | EDANS interfere inactive | K7 EDANS ctr inactive
COc1ccccc1NC(=O)C(=O)N/N=C(\C)CC(=O)Nc1ccc(OCc2ccccc2)cc1	none
O=C(COC(=O)c1ccccc1)NCC1CCCO1 (stereo not drawn)	none
COc1ccccc1CNC(=O)C1CC(c2cccc([N+](=O)[O-])c2)=NO1 (stereo not drawn)	none
Cc1cc(=O)oc2cc(OCC(=O)N3CCOCC3)c(Cl)cc12	proKLK7 act 18.1 | KLK7 act conf 33.4 | EDANS interfere 23.6 | K7 EDANS ctr inactive
O=C(Oc1ccc2ccc(=O)oc2c1)c1cccs1	proKLK7 act 580.8 | KLK7 act conf 788.9 | EDANS interfere 771.1
Cc1ccc(S(=O)(=O)N2CCC(C(=O)NCc3cccs3)CC2)cc1	none
CCOC(=O)N1CCN(C(=O)c2cc3c(=O)n4ccccc4nc3s2)CC1	proKLK7 act 17 | KLK7 act conf 90 | EDANS interfere 78
Cc1cccc(-[n+]2c(C)cc(C)c3c(=O)[nH]c(=O)[nH]c32)c1	proKLK7 act 29 | KLK7 act conf 42 | EDANS interfere 53
CCn1c2ccccc2c2cc(C=NNC(=O)c3ccoc3C)ccc21	none
Cc1cc(=O)oc2cc(NS(=O)(=O)c3ccccc3)ccc12	proKLK7 act 67 | KLK7 act conf 76 | EDANS interfere 76
COc1ccc(N/C(N)=N/c2nc(C)cc(C)n2)c(OC)c1	none
CC[C@H]1C(c2ccc(F)cc2)=NN(c2ccccc2)[C@@H]1CO	proKLK7 act 21.9 | KLK7 act conf inactive | EDANS interfere inactive
Cc1c(O)c(CN2CCCCC2)cc2c3c(c(=O)oc12)CCC3	proKLK7 act 44 | KLK7 act conf 73 | EDANS interfere 76
CCC(NC(=O)c1ccc2c(ccn2Cc2cccc(-c3ccccc3C(=O)O)c2)c1)c1ccccc1 (stereo not drawn)	none
CCN1C=C(C(=O)OC)C(c2cccc(OC)c2OC)C(C(=O)OC)=C1	proKLK7 act 45 | KLK7 act conf 76 | EDANS interfere 74
Cc1ccc2cc3cc(C(=O)NCCCN4CCCCCC4)oc3nc2c1	proKLK7 act 18 | KLK7 act conf inactive | EDANS interfere 11
CCOC(=O)N1CCN(C(=O)Nc2ccc3nc(-c4ccccn4)c(-c4ccccn4)nc3c2)CC1	proKLK7 act 32 | KLK7 act conf 32 | EDANS interfere 33
CCOC(=O)c1c(C)[nH]c(C(=O)COC(=O)/C=C/c2ccc(OC(F)F)cc2)c1C	none
CN(C)CCCNC(=O)C[C@H]1C[C@H](C(=O)N2CCOCC2)[C@@]2(C)c3[nH]c4ccc(Cl)cc4c3CCN2C1=O	none
Cc1ccc(-n2nc3c(=O)n(CCCC(=O)NCc4ccco4)nc(C)c3c2C)cc1	none
COCC1CCCCN1C(=O)c1ccc(OC2CCN(CCc3ccccc3)CC2)cc1 (stereo not drawn)	none
Cc1cc2c(c(=O)o1)[C@@]1(C(=O)N(C)c3cc(Br)ccc31)C1=C(CCCC1=O)O2	none
COc1ccccc1-n1c(N)c(C(=O)NCC2CCCO2)c2nc3ccccc3nc21 (stereo not drawn)	proKLK7 act 14 | KLK7 act conf inactive | EDANS interfere inactive
O=C(NCc1ccco1)C1CCCN(S(=O)(=O)c2ccccc2F)C1 (stereo not drawn)	none
COc1ccc(C2C(C(=O)Nc3cccnc3)=C(C)Nc3nc(-c4cccs4)nn32)cc1 (stereo not drawn)	none
CC1CCN(c2ccc(C(=O)O)cc2NS(=O)(=O)c2cccc3cccnc23)CC1	none
O=c1c2ccccc2[nH]c2ccccc12	proKLK7 act 17 | KLK7 act conf 17 | EDANS interfere 24
COc1ccccc1NC(=O)c1ccc(NC(=O)COC(=O)c2cccnc2Cl)cc1	none
CC1(c2nnnn2Cc2ccccc2)CCSCC(=O)N1Cc1cccs1 (stereo not drawn)	none
COc1ccc(CNC(N)=O)cc1	none
Cc1c2ccccc2nc2c(F)c(NCCO)c(F)c(F)c12	none
O=C1c2ccccc2NC(c2cccc(F)c2)N1Cc1ccco1 (stereo not drawn)	proKLK7 act 22 | KLK7 act conf inactive | EDANS interfere inactive
C[C@@H]1CN([C@@H](C)CO)C(=O)CCCn2nncc2CO[C@@H]1CN(C)C(=O)Cc1ccccc1	none
CCOc1cc(C(=O)Nc2ccc(S(=O)(=O)Nc3nnc(CC)s3)cc2)cc(OCC)c1OCC	none
O=C1c2ccccc2NC(c2ccc(O)cc2)N1Cc1ccco1 (stereo not drawn)	proKLK7 act 24 | KLK7 act conf inactive | EDANS interfere 7.1
